Data: publication PMC12280212

Target: PPIA (UniProt P62937)
Assay: cross-linking mass spectrometry
Details: DSSO, in cells

Sequence of PPIA (P62937 whole entry): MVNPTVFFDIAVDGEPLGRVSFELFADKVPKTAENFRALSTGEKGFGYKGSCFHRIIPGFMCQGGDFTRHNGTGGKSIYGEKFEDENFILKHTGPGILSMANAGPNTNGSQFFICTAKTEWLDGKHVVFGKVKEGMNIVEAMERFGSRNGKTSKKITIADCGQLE
Sequence of YWHAQ, P27348 (P27348 whole entry): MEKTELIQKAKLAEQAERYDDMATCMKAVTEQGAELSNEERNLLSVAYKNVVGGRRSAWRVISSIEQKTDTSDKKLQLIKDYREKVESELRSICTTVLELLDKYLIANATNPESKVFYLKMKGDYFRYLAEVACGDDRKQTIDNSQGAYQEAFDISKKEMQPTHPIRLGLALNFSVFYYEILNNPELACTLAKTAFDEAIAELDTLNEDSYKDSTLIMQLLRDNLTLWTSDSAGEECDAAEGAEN
Sequence of GAPDH, P04406 (P04406 whole entry): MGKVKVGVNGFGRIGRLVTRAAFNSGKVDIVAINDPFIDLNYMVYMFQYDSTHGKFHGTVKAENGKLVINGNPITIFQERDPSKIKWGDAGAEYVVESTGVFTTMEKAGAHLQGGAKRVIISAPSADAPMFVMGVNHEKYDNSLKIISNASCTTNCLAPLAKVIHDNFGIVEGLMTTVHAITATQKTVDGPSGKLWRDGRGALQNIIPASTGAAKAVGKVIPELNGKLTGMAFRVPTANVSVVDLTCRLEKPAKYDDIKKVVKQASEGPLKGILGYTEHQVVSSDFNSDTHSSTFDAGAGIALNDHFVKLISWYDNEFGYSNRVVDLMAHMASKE
Sequence of ENO1, P06733 (P06733 whole entry): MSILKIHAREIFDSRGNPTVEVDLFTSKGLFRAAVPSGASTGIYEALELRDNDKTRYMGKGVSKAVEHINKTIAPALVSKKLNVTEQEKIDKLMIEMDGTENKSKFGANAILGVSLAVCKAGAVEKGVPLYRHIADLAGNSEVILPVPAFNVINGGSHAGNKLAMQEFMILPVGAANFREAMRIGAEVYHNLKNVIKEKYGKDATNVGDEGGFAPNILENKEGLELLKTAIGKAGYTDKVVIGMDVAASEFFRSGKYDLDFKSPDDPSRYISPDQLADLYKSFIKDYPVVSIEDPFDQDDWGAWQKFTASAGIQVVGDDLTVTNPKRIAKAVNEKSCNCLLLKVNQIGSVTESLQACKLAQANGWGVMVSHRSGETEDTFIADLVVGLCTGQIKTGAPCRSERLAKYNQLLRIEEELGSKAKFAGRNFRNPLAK
Sequence of YWHAB, P31946 (P31946 whole entry): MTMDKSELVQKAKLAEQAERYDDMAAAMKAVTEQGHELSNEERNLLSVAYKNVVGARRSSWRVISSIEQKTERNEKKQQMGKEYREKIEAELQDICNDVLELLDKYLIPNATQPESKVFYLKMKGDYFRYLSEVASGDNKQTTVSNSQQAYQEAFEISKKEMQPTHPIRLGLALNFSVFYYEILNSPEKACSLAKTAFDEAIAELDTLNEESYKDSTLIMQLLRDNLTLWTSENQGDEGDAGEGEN

| Substance | cross-linked residues |
| --- | --- |
| VIM, P08670 | K445 - K76 |
| ENO1, P06733 | K256 - K82 |
| GAPDH, P04406 | K251 - K76 |

Target: RRBP1 (UniProt Q9P2E9)
Assay: cross-linking mass spectrometry
Details: DSSO, in cells

| Substance | cross-linked residues |
| --- | --- |
| LRRC59, Q96AG4 | K180 - K261 |
| RPL31, P62899 | K91 - K261 |
| RPL11, P62913 | K67 - K270 |
| SEC61B, P60468 | K20 - K261 |
| RPL10A, P62906 | K130 - K261 |

Target: YWHAZ (UniProt P63104)
Assay: cross-linking mass spectrometry
Details: DSSO, in cells

| Substance | cross-linked residues |
| --- | --- |
| S100A6, P06703 | K26 - K157 |
| YWHAB, P31946 | K11 - K85 |
| YWHAQ, P27348 | K9 - K85 |
